Molecules are shown by their SMILES. Where “and” joins values, the source holds several entries; their conditions need not be identical. Equal entries are not always repeated. Inconclusive results are not listed. A structure can be active in one record and inactive in another. Calls of active or inactive are those of the source. Unless noted, calls come from the whole dose curve; as a rule, active = well fitted curve in the direction sought with a large enough effect in the repeat runs; inconclusive = weak or mixed curves; inactive = no such curve, though single readings can be large; an effect the other way counts as inactive or inconclusive.

Assay [1] is described as follows: qHTS assay to identify small molecule agonists of the RXR signaling pathway - cell viability counter screen (AID 1159529). Note: nearly all actives have a fitted effect of over 50% in size. Note: potency is the fitted concentration of half-maximal effect. In short, it runs like this:
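CellTiter-Glo luminescence gave viability in the wells also read for beta-lactamase. Cells (RXR-alpha-UAS-bla HEK 293T, 2% charcoal-stripped FBS medium) had 5 hr plating, then 16 hr compound exposure at 37 C; tetraoctyl ammonium bromide served as positive control.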
Background: qHTS replaces the single test concentration by a dilution series.

Assay [2] can be described thus: qHTS assay to identify small molecule antagonists of the retinoid acid receptor (RAR) signaling pathway - cell viability counter screen (AID 1159551). Note: nearly all actives have a fitted effect of over 35% in size. Summed up: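 Measured by luminescent ATP detection, viability reflects C3RL4 cells treated 6 h at 37 C with test chemicals in the presence of 1 uM (final) retinol.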
Assay [3] in a line: qHTS assay to identify small molecule agonists of the retinoic acid receptor (RAR) signaling pathway (AID 1159553). The conditions noted are these: C3RL4 RARE luciferase reporter, agonist, 6 h; activation: at 73.3 µM (top of the series) unless noted. Summed up: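 6 hr compound exposure (DMSO vehicle) of overnight-plated C3RL4 RARE-luc cells at 37 C; luminescence quantified after 30 min RT with luciferase reagent.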

A short description of assay [4]: qHTS assay to identify small molecule antagonists of the estrogen related receptor (ERR) signaling pathway from Tox21 library - cell viability counter screen (AID 1224834). Note: nearly all actives have a fitted effect of over 30% in size. Note: potency is the fitted concentration of half-maximal effect. Summed up: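 Seeded ERR cells were rested 6 h at 37 C/5% CO2 before compounds, positive and negative controls or DMSO were added. Incubation continued for 17.5 h, and viability was then quantified by CellTiter-Fluor fluorescence.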

In assay [5] the target is Luciferin 4-monooxygenase (Photinus pyralis) (UniProt P08659). The assay is described as follows: qHTS assay to identify small molecule inhibitors of firefly luciferase (AID 1224835). Note: nearly all actives have a fitted effect of over 25% in size. In short, it runs like this:
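Quantitative HTS format; KM concentrations of both substrates. Purified P. pyralis FLuc activity quantified from luminescence images.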

The nature of assay [6]: qHTS assay to identify small molecule agonists of the constitutive androstane receptor (CAR) signaling pathway - cell viability counter screen (AID 1224836). Note: nearly all actives have a fitted effect of over 45% in size. Summed up:
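Cell viability multiplexed with the CAR agonist screen: CellTiter-Fluor fluorescence after 23 hr at 37 C. HepG2-CYP2B6-hCAR cells got compounds at 15 concentrations with PK11195 at 0.75 uM final.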

Assay [7] has as its target Retinoic acid receptor RXR-alpha (Homo sapiens) (UniProt P19793). The assay is described as follows: qHTS assay to identify small molecule agonists of the RXR signaling pathway (AID 1159527; calls by dose curve; note: nearly all actives have a fitted effect of over 35% in size). In short, it runs like this: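 Agonist-mode beta-lactamase reporter assay: HEK 293T RXR-alpha-UAS-bla cells treated 16 hr at 37 C with compounds, 9-cis retinoic acid as positive control. LiveBLAzer FRET substrate, 405 nm excitation, 460/530 nm emission.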

Assay [8] in a line: qHTS assay to identify small molecule antagonists of the retinoic acid receptor (RAR) signaling pathway (AID 1159552; note: nearly all actives have a fitted effect of over 50% in size). In short, it runs like this: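 Luminescent RARE reporter read-out in C3RL4 cells: 6 hr co-treatment at 37 C of test compounds with retinol at 1 uM final. Cells plated overnight beforehand; luciferase reagent incubated 30 min at room temperature before reading.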

A short description of assay [9]: qHTS assay to identify small molecule antagonists of the estrogen related receptor (ERR) signaling pathway - cell viability counter screen (AID 1224818).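 Note: viability measured after 17.5 h of compound exposure.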 Summed up:
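Compounds dissolved in DMSO were applied to ERR cells seeded at 2,000 per well 6 h earlier. Cell viability followed 17.5 h later via 30-min CellTiter-Fluor fluorescence.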

Assay [10] is described as follows: qHTS assay to identify small molecule antagonists of the estrogen related receptor signaling pathway with the pleiotropic PPARgamma coactivator (PGC) cell viability counter screen (AID 1224822;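 note: viability read after 17.5 h compound exposure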). From the text:
National Center for Advancing Translational Sciences [NCATS]
NIH Chemical Genomics Center [NCGC]
U.S. Environmental Protection Agency [EPA]
National Institutes of Environmental Health Sciences [NIEHS]
National Toxicology Program [NTP]
U.S. Food and Drug Administration [FDA]
Estrogen related receptors (ERRs), the first orphan nuclear receptors discovered, play an important role in the control of cellular energy metabolism. ERRs are required for high-energy production in response to the environmental challenges. The pleiotropic PPARgamma coactivator (PGC) is a major partner of ERR and a key regulator in energy homeostasis. Together they have been implicated in the etiology of metabolic disorders such as Type 2 diabetes and metabolic syndrome. ERR-alpha was also identified as an adverse marker for breast cancer progression; ERR-alpha-positive tumors have a poor prognosis. To screen and to identify environmental compounds that perturb the ERR and PGC/ERR signaling pathways could provide valuable information for potential therapeutic or preventive measures in the treatment of metabolic disease. To differentiate true PGC/ERR antagonists or agonist from cytotoxic substances, the assay is multiplexed with cell viability assay.
Tox21 Assay Protocol Summary:
The PGC/ERR cells were dispensed at 2,000 cells/5 ul/well in 1536-well white plates using a Multidrop dispenser. After the assay plates were incubated at a 37 C/5% CO2 incubator for 6 hours, 23 nL of compounds dissolved in DMSO, positive and negative controls or DMSO only was transferred to the assay plate by a pin tool. The plates were incubated at 37 C for 17.5 hours. 1 ul/well of CellTiter-Fluor reagent was added into the assay plates using a Flying Reagent Dispenser. After 30 min incubation at 37 C/5% CO2, the fluorescence intensity in the plates was measured using a ViewLux plate reader.
% is set by controls: 0 for no effect and ±100 for the full control effect.

Sequence of Luciferin 4-monooxygenase (Photinus pyralis) (P08659 whole entry, looked up): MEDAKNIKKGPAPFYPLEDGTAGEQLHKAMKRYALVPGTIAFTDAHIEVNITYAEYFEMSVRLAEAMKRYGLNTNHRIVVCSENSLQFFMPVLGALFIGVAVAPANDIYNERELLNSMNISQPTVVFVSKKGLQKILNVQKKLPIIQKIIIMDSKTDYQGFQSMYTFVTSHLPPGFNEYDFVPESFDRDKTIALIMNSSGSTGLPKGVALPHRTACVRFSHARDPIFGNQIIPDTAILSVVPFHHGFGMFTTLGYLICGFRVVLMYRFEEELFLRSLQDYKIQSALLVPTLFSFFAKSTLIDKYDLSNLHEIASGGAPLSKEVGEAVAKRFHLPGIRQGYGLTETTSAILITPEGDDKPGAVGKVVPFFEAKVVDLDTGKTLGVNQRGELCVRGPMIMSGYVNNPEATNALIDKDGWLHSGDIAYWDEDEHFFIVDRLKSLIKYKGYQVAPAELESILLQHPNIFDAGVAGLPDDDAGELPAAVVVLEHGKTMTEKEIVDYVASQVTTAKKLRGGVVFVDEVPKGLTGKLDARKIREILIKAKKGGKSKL
Sequence of Retinoic acid receptor RXR-alpha (Homo sapiens) (P19793 whole entry, looked up): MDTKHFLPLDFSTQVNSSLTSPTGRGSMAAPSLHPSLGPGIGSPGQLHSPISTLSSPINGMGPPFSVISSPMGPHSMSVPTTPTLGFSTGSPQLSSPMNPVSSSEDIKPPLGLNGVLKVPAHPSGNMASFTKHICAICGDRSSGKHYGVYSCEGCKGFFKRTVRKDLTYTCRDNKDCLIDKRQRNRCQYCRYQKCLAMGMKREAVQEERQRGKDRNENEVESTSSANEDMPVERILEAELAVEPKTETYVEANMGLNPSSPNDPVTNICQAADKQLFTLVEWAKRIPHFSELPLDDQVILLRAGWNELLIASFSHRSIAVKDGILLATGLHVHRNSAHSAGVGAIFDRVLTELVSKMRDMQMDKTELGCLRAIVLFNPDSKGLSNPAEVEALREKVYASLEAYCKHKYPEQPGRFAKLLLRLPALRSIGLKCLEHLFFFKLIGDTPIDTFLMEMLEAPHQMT

For the compound `Cc1cccc([N+](=O)[O-])c1`, the Potency result in assay [1], in [3], in [4], in assay [5] and in assay [6] was “inactive” throughout. The call in assay [2] was inactive.

Turning to `C=C(C)CCl`, in assay [7], the activation was 1.01% [at 6.98 µM] (inactive). Moreover, the Potency result in [1], in [4], in assay [5] and in assay [6] was “inactive” each time. Further, the call in [2] was inactive.

As for `CN(C)[C@@H]1C(=O)C(C(N)=O)=C(O)[C@@]2(O)C(=O)C3=C(O)c4c(O)cccc4[C@@](C)(O)[C@H]3C[C@@H]12`, the Potency result in [7], in [1], in assay [4] and in [6] was “inactive” in each case. For the same compound, in assay [2], the compound was classed as inactive.

Regarding `O=C1CCCN1`, the Potency entry in assay [7], in assay [1], in [4], in assay [5] and in [6] was “inactive” each time. Besides, in assay [2], the compound was called inactive.

As for `ClCc1cccnc1`, the Potency entry in assay [7], in assay [1], in [4], in assay [5] and in assay [6] was “inactive” each time. Moreover, the call in [2] was inactive.

As for `COC(=O)c1ccccc1N`, the Potency entry in assay [1], in [4] and in assay [5] was “inactive” throughout. For the same compound, the compound was called inactive in [2].

In the case of `CC(C)NC(=O)N1CC(=O)N(c2cc(Cl)cc(Cl)c2)C1=O`, the Potency result in [7], in assay [1], in [4], in assay [5] and in assay [6] was “inactive” in each case. Also, the call in assay [2] was inactive.

For the compound `c1ccc2c(c1)oc1ccccc12`, the Potency entry in assay [1], in assay [4] and in assay [6] was “inactive” throughout. The call in [2] was inactive.

For the compound `CCCCN(CC)C(=O)SCCC`, the Potency entry in assay [1], in [8], in assay [3], in assay [4], in [5] and in [6] was “inactive” in each case. For the same compound, the compound was classed as inactive in [2].

With `CC1OC(C)OC(C)O1` (stereo unspecified), the Potency result in assay [7], in assay [1], in assay [4], in assay [5] and in assay [6] was “inactive” throughout. Moreover, the compound was classed as inactive in [2].

With `CCN(CC)CCO`, the Potency entry in assay [1], in assay [4] and in assay [5] was “inactive” each time. In addition, the outcome in assay [2] was inactive.

With `COC(=O)NC(=S)Nc1ccccc1NC(=S)NC(=O)OC`, the Potency entry in assay [7], in assay [1], in assay [4], in assay [5] and in assay [6] was “inactive” each time. For the same compound, in assay [2], the outcome was inactive.

With `C[C@]12CC[C@H]3[C@@H](CC[C@@]45O[C@@H]4C(O)=C(C#N)C[C@]35C)[C@@H]1CC[C@@H]2O`, the Potency result in assay [1], in [4], in assay [5] and in assay [6] was “inactive” in each case. The outcome in assay [2] was inactive.

Regarding `CCC(C)(CC)c1cc(NC(=O)c2c(OC)cccc2OC)on1`, the Potency result in assay [1], in [8], in [3], in assay [5] and in [6] was “inactive” each time. Besides, the outcome in [2] was inactive.

On to `NCCc1ccc(O)cc1`, for which the Potency in assay [1] is 48.6 µM (active) and inactive. Also, the result in assay [2], in [9] and in [10] was inactive. The Potency result in [8], in [3], in assay [4] and in [5] was “inactive” in each case.

Turning to `CN(N=O)c1ccccc1`, the Potency result in [7], in [1], in assay [4], in assay [5] and in assay [6] was “inactive” in each case. In addition, the compound was called inactive in assay [2].

Regarding `O=S(=O)(c1ccc(Cl)cc1)c1cc(Cl)c(Cl)cc1Cl`, the Potency entry in assay [1], in assay [3], in assay [4], in assay [5] and in [6] was “inactive” in each case. The outcome in [2] was inactive.

With `CCOC(=O)c1ccccc1C(=O)OCC`, the Potency result in assay [1], in [8], in assay [3], in [4], in [5] and in assay [6] was “inactive” throughout. Moreover, the compound was classed as inactive in assay [2].

On to `CCOP(=S)(OCC)Oc1cnc2ccccc2n1`, for which the Potency entry in assay [1], in assay [8], in assay [3], in assay [4], in [5] and in assay [6] was “inactive” in each case. Besides, the compound was classed as inactive in [2].

`CCCN(CCC)c1c([N+](=O)[O-])cc(C(F)(F)F)cc1[N+](=O)[O-]`: the Potency result in assay [1], in [4], in assay [5] and in [6] was “inactive” each time. Besides, the outcome in assay [2] was inactive.

For the compound `Nc1c(Cl)c(Cl)nc(C(=O)O)c1Cl`, the Potency result in assay [1], in assay [4] and in [5] was “inactive” in each case. The call in assay [2] was inactive.

Consider `CC(Oc1ccc(Cl)cc1Cl)C(=O)O` (stereo unspecified), for which the Potency entry in assay [1], in assay [8], in assay [3], in assay [4] and in assay [5] was “inactive” throughout. Besides, the result in [2] was inactive.

`CCC[CH2][Sn]([Cl])([Cl])[Cl]`: the Potency entry in assay [7], in [1], in assay [4], in assay [5] and in assay [6] was “inactive” each time. Also, in [2], the outcome was inactive.

Take `C1CN2CCN1CC2`: the Potency entry in assay [1], in [8], in assay [3], in assay [4], in assay [5] and in [6] was “inactive” in each case. The result in [2] was inactive.

Consider `Cc1ccc(N)cc1N`, for which the Potency entry in assay [1] and in assay [4] was “inactive” in each case. The result in assay [2] was inactive.

As to `CCCCCCCCCCCC#N`, the Potency entry in [7], in assay [1], in assay [4], in assay [5] and in assay [6] was “inactive” throughout. The compound was classed as inactive in assay [2].

For `Cc1ccc([N+](=O)[O-])cc1C`, the Potency entry in assay [1], in assay [8], in assay [3], in assay [4] and in assay [5] was “inactive” each time. In assay [2], the compound was classed as inactive.

Regarding `CC(C)(C)OOC(C)(C)C`, the Potency result in [7], in assay [1], in assay [4], in assay [5] and in [6] was “inactive” each time. Also, the result in assay [2] was inactive.

In the case of `CCNc1nc(NC(C)(C)C)nc(SC)n1`, in assay [1], the Potency result is “inactive and 49 µM (active)”. In addition, the call in [2] was inactive. Also, the Potency entry in [8], in assay [3], in assay [4], in [5] and in [6] was “inactive” throughout.

Take `CC(C)=C[C@@H]1[C@@H](C(=O)OCc2coc(Cc3ccccc3)c2)C1(C)C`: the Potency entry in [1], in [8], in assay [3], in assay [4], in [5] and in assay [6] was “inactive” each time. Further, the result in assay [2] was inactive.

On to `CCCC1COC(Cn2cncn2)(c2ccc(Cl)cc2Cl)O1` (stereo unspecified), for which the Potency entry in assay [1], in [8], in assay [3], in assay [5] and in assay [6] was “inactive” throughout. Besides, the outcome in assay [2] was inactive. Moreover, the Potency in assay [4] is 49.4 µM (active) and 54.5 µM (active).

The values are drawn from PubChem BioAssay (Tox21).
